Test results taken from PubChem BioAssay (NCATS).
“And” between values parts separate entries of the source, which are not always exact repeats. Identical values can stand only once. Inconclusive results are not listed. The source made the active and inactive calls. Calls follow the shape of the dose curve; as a rule, active = well fitted curve in the direction sought with a large enough effect; inconclusive = small, poorly fitted or top-dose-only effect, or another doubt; inactive = no such curve, though single readings can be large; an effect the other way counts as inactive or inconclusive.

Experiments:
[1] = target: Cellular tumor antigen p53 (Homo sapiens) (UniProt P04637); experiment: Primary qHTS for small molecule compounds that upregulate eGFP-tagged delta133p53alpha (in N-terminal) cells. (AID 2060322); settings: NCI-H358 eGFP-delta133p53alpha fluorescence, 24 h; activation: stronger effect = higher value; also: nearly all actives have a fitted effect of over 75% in size; also: potency is read from the fitted curve at half-maximal effect;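 as to activation: series mostly up to about 56 µM; 0% = DMSO vehicle and 100% = reference activator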
Chain of Cellular tumor antigen p53 (Homo sapiens) (P04637 whole entry, looked up): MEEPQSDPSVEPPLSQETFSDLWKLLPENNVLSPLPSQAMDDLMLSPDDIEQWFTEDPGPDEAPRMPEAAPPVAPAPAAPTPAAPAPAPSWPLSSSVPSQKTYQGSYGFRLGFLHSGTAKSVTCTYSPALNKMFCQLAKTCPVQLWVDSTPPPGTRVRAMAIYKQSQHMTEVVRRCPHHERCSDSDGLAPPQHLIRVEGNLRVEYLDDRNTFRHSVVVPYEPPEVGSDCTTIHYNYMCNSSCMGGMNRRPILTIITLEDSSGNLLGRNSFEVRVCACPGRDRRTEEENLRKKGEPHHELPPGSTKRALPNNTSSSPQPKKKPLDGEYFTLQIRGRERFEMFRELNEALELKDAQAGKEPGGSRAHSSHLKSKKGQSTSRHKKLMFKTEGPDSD
How it was run: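 NCI-H358 cells pre-induced 24 h with 10 ng/ml doxycycline to express N-terminal eGFP-delta133p53alpha, then dosed 24 h at 37C without doxycycline; fixed, Hoechst-stained, GFP intensity by laser scanning cytometry, normalized to DMSO (0%) and 57.5 uM 5-azacytidine (100%).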

[2] = target: Aldehyde dehydrogenase, mitochondrial (Homo sapiens) (UniProt P05091); experiment: qHTS for Inhibitors of the Aldehyde Dehydrogenase Family (ALDH2) Primary screen (AID 2061308);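 also: plate controls were vehicle for no effect and reference inhibitor for full effect; nearly all actives have a fitted effect of over 55% in size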
[3] = target: Retinaldehyde dehydrogenase 3 (Homo sapiens) (UniProt P47895); experiment: qHTS for Inhibitors of the Aldehyde Dehydrogenase Family (ALDH1A3) Validation screen (AID 2061312); also: % is scaled to controls: 0 for no effect and ±100 for the full control effect; nearly all actives have a fitted effect of over 45% in size
[4] = target: Retinaldehyde dehydrogenase 3 (Homo sapiens) (UniProt P47895); experiment: qHTS for Inhibitors of the Aldehyde Dehydrogenase Family (ALDH1A3) Primary screen (AID 2061315);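 also: plate controls were DMSO vehicle for no effect and reference inhibitor for full effect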

Cc1nc(C(=O)N2CCC[C@H]2Cc2nnc(-c3ccccc3)o2)c(-c2ccccc2F)s1
inactive: activation [1] 3.82% | Potency [2] | Potency [3] | Potency [4]

O=C(N[C@@H]1CC[C@@H](c2cccc(F)c2F)CN(CC(F)(F)F)C1=O)N1CCC(n2c(=O)[nH]c3ncccc32)CC1
inactive: activation [1] -0.477% | Potency [2] | Potency [3] | Potency [4]

Cc1cc(NC(=O)NCCN2CCC(O)(Cc3ccccc3)CC2)c2ccccc2n1
inactive: activation [1] 3.34% | Potency [2] | Potency [3] | Potency [4]

Cc1c(C(=O)Nc2ccc(N3CCC(N4CCOCC4)CC3)c(C#N)c2)cnn1-c1ccc(Cl)cc1
inactive: activation [1] 15.8% | Potency [2] | Potency [3] | Potency [4]

NC1=NC2(c3cc(NC(=O)c4ccc(F)cn4)ccc3F)COCC2CS1 (centres undefined)
inactive: activation [1] -6.68% | Potency [2] | Potency [3] | Potency [4]

O=C(Nc1ccc(N2CCC(C(=O)N3CCOCC3)CC2)cc1)c1cnc(Oc2ccccc2)nc1
inactive: activation [1] -2.39% | Potency [2] | Potency [3] | Potency [4]

CN(C)[C@@H]1CCc2[nH]c3ccc(NC(=O)c4ccc(F)cc4)cc3c2C1
inactive: activation [1] 0.477% | Potency [2] | Potency [3] | Potency [4]

Nc1nc2c(c(N3CCNCC3)n1)CCC1=C2[C@@H]2CCCC[C@@H]2O1
inactive: activation [1] -18.1% | Potency [2] | Potency [3] | Potency [4]

Cc1onc(-c2ccccc2Cl)c1C(=O)N(C)c1ccc(Cl)cc1
inactive: activation [1] -1.43% | Potency [2] | Potency [3] | Potency [4]

CCC(C(C)O)n1ncn(-c2ccc(N3CCN(c4ccc(OCC5COC(Cn6cncn6)(c6ccc(F)cc6F)C5)cc4)CC3)cc2)c1=O (centres undefined)
inactive: activation [1] 5.25% | Potency [2] | Potency [3] | Potency [4]

O=C(O)c1ccc(S(=O)(=O)N(Cc2ccc(OC(F)(F)F)cc2)c2ncc(C(F)(F)F)cc2Cl)cc1
inactive: activation [1] -2.86% | Potency [2] | Potency [3] | Potency [4]

Cn1c(=O)cc(N2CCCC(N)C2)n(Cc2ccccc2C#N)c1=O (centres undefined)
inactive: activation [1] 0% | Potency [2] | Potency [3] | Potency [4]

O=C(O)C1CN(Cc2ccc(-c3nc4cc(Cc5ccccc5F)ccc4s3)c(F)c2)C1
inactive: activation [1] -12.4% | activity change, negative = inhibition [2] -1.77% [at 11.2 µM] | activity change, negative = inhibition [3] -10% [at 20.1 µM] | activity change, negative = inhibition [4] -4.23% [at 11.2 µM]

Cc1occc1C(=O)n1ccnc1
inactive: activation [1] 1.43% | Potency [2] | Potency [3] | Potency [4]

Cn1c(=O)c2c(ncn2Cc2ccc(C(C)(C)C)cc2)n(C)c1=O
inactive: activation [1] -5.25% | Potency [2] | Potency [3] | Potency [4]

COc1ccc(-c2csc(NC(=O)[C@H]3CCCCN3S(=O)(=O)c3ccc(C)cc3)n2)cc1
inactive: activation [1] -8.59% | Potency [2] | Potency [3] | Potency [4]

CS(=O)(=O)c1ccc([C@@H](O)[C@@H](CF)NC(=O)C(Cl)Cl)cc1
inactive: activation [1] -2.82% and -2.86% | Potency [2] | Potency [3] | Potency [4]

Cc1cc(C)nc(SCC(=O)Nc2ncc(Cc3cccc4ccccc34)s2)n1
inactive: activation [1] -8.11% | Potency [2] | Potency [3] | Potency [4]

Cn1nc(C(C)(C)C)cc1C(=O)NC(Cc1cccc(Cl)c1)C(=O)NCC#N (centres undefined)
inactive: activation [1] -4.3% | Potency [2] | Potency [3] | Potency [4]

COc1cccc(C(=O)NCCNc2nc3cc(C)cc(C)c3cc2C#N)c1
inactive: activation [1] -1.91% | Potency [2] | Potency [3] | Potency [4]

CCOC(=O)CCC(=O)O[C@H]1[C@H](O[C@@H]2[C@@H](C)[C@H](O[C@H]3C[C@@](C)(OC)[C@@H](O)[C@H](C)O3)[C@@H](C)C(=O)O[C@H](CC)[C@@](C)(O)[C@H](O)[C@@H](C)C(=O)[C@H](C)CC2(C)O)O[C@H](C)C[C@@H]1N(C)C (some centres undefined)
inactive: activation [1] 9.55% | Potency [2] | Potency [3] | Potency [4]

CC[C@H]1OC(=O)[C@H](C)[C@@H](O[C@H]2C[C@@](C)(OC)[C@@H](O)[C@H](C)O2)C(C)[C@@H](O[C@@H]2O[C@H](C)C[C@H](N(C)C)[C@H]2O)[C@](C)(O)C[C@@H](C)CN(C)[C@H](C)[C@@H](O)[C@]1(C)O (some centres undefined)
inactive: activation [1] -5.73% | Potency [2] | Potency [3] | Potency [4]

O=C(Nc1ccn(Cc2ccc(O)cc2C(F)(F)F)n1)c1c(F)cccc1F
inactive: activation [1] -13.4% | Potency [2] | Potency [3] | Potency [4]

Cc1ccc(COC(=O)N2CC[C@@H](CNc3ncccn3)[C@@H](F)C2)cc1
inactive: activation [1] 1.91% | Potency [2] | Potency [3] | Potency [4]

NS(=O)(=O)c1ccc(N2CCN(CC[C@@H]3OCCc4ccccc43)CC2)cc1
inactive: activation [1] 16.7% | Potency [2] | Potency [3] | Potency [4]

CCCC(N[C@@H](C)C(=O)N1[C@H](C(=O)O)C[C@@H]2CCCC[C@@H]21)C(=O)OCC (some centres undefined)
inactive: activation [1] 2.39% | Potency [2] | Potency [3] | Potency [4]

On1ncc(C2CCNCC2)c1-c1cccc(-c2ccccc2)c1
inactive: activation [1] -8.11% | Potency [2] | Potency [3] | Potency [4]

Cc1cc(N2CCN([C@@H]3CN[C@H](C(=O)N4CCSC4)C3)CC2)n(-c2ccccc2)n1
inactive: activation [1] -1.91% | Potency [2] | Potency [3] | Potency [4]

CNC(=O)c1ccc2c(c1)CCO[C@H]2CCN1CCN(c2ccc(OC)cc2)CC1
inactive: activation [1] -25.3% | Potency [2] | Potency [3] | Potency [4]

Cc1cc(CN)cc(C)c1NC(=O)c1ccc(-c2cc(Cl)ccc2Cl)o1
inactive: activation [1] 6.68% | Potency [2] | Potency [3] | Potency [4]

Cc1ccccc1C(=O)Nc1ccc(C(=O)N2CCCC(N(C)C)c3ccccc32)cc1 (centres undefined)
inactive: Potency [2] | Potency [3] | Potency [4]
active: Potency [1] 3.89 µM

COc1ccc(-c2nc(-c3ccc(-c4cccc(Cl)c4)o3)[nH]c2-c2ccc(OC)cc2)cc1
inactive: activation [1] -3.82% | Potency [2] | Potency [3] | Potency [4]

Cc1ccc(NC(=O)C(C)C)cc1C1CCN(Cc2ccc(Oc3ccc(F)c(F)c3)cc2)CC1
inactive: activation [1] 16.7% | Potency [2] | Potency [3] | Potency [4]

Cc1cc(C)c(S(=O)(=O)N(Cc2ccc(-c3cccc(S(C)(=O)=O)c3)cc2)Cc2ccc(C(F)(F)F)o2)c(C)c1
inactive: activation [1] -0.955% | Potency [2] | Potency [3] | Potency [4]

CCOc1ccc(C(Nc2ccccn2)c2ccc3ccc(C)nc3c2O)cc1C (centres undefined)
inactive: activation [1] 19.6% | Potency [2] | Potency [3] | Potency [4]

CCOC(=O)[C@H](CCc1ccccc1)CC1(C(=O)N[C@H]2CCc3ccccc3N(CC(=O)O)C2=O)CCCC1
inactive: activation [1] 6.21% | Potency [2] | Potency [3] | Potency [4]

COC(=O)c1sccc1S(=O)(=O)Nc1ccc(Nc2ccccc2)cc1OC
inactive: activation [1] -5.73% | Potency [2] | Potency [3] | Potency [4]

CCOC(=O)CCN(C(=O)c1ccc2c(c1)nc(CNc1ccc(C(=N)N)cc1)n2C)c1ccccn1
inactive: activation [1] -4.77% | Potency [2] | Potency [3] | Potency [4]

Cc1cc(C(=O)Cn2cc(C#N)ccc2=O)c(C)n1Cc1ccccc1
inactive: activation [1] 6.21% | Potency [2] | Potency [3] | Potency [4]

Cc1ccc(-n2nc(C(C)(C)C)cc2NC(=O)Nc2cc(COc3cccnc3)[nH]n2)cc1
inactive: activation [1] 6.21% | Potency [2] | Potency [3] | Potency [4]

c1ccc(Nc2nc3c(s2)CCCc2[nH]ncc2-3)nc1
inactive: activation [1] 8.59% | Potency [2] | Potency [3] | Potency [4]

CC(=O)SCC(=O)c1ccc(NS(=O)(=O)c2ccc(OCCCN(C)C)cc2)nc1
inactive: activation [1] 10% | Potency [2] | Potency [3] | Potency [4]

N[C@@H](CC(=O)Nc1ccc(Oc2cc(F)c(F)cc2Br)cc1)C(=O)O
inactive: activation [1] -8.11% | Potency [2] | Potency [3] | Potency [4]

CN1CCN(C2=Nc3ccccc3Nc3ccc(OS(=O)(=O)C(F)(F)F)cc32)CC1
inactive: activation [1] -11.9% | Potency [2] | Potency [3] | Potency [4]

CC(C)S(=O)(=O)Nc1ccc(F)c(C(=O)c2c[nH]c3ncc(-c4cccnc4)cc23)c1F
inactive: activation [1] 28.6% | Potency [2] | Potency [3] | Potency [4]

CC(C)(CO)c1cc2cc(NC(=O)C3(c4ccc5c(c4)OC(F)(F)O5)CC3)c(F)cc2n1CC(O)CO (centres undefined)
inactive: activation [1] 17.7% | Potency [2] | Potency [3] | Potency [4]

N[C@@H]1c2cccnc2[C@H](OC(=O)N2CCC(n3c(=O)[nH]c4ncccc43)CC2)CC[C@H]1c1cccc(F)c1F
inactive: activation [1] -10.5% | Potency [2] | Potency [3] | Potency [4]

O=C(NCCCN1CCC2(CC1)OCc1ccccc12)[C@H]1CCCN1Cc1ccccc1
inactive: activation [1] 0.477% | Potency [2] | Potency [3] | Potency [4]

OC1CCC(Nc2nc(-c3ccccc3)nc3[nH]ccc23)CC1 (centres undefined)
inactive: activation [1] -8.11% | Potency [2] | Potency [3] | Potency [4]

CC[C@H](C(=O)Nc1ccccc1N1CCCC1)c1ccccc1
inactive: activation [1] 2.86% | Potency [2] | Potency [3] | Potency [4]

CN(C)c1ccnc2sc3c(=O)n(N4CCCCCC4)cnc3c12
inactive: activation [1] -18.1% | Potency [2] | Potency [3] | Potency [4]

O=S(=O)(Nc1ccccc1N1CCCCC1)c1ccc(Cl)s1
inactive: activation [1] -11.9% | Potency [2] | Potency [3] | Potency [4]

C[C@H](Oc1cc(-c2cnn(C3CCNCC3)c2)cnc1N)c1c(Cl)ccc(F)c1Cl
inactive: activation [1] 14.8% | Potency [2] | Potency [3] | Potency [4]

CC(C)C(=O)Oc1ccc(CO)cc1[C@H](CCN(C(C)C)C(C)C)c1ccccc1
inactive: activation [1] 16.6% and 0.955% | Potency [2] | Potency [3] | Potency [4]

COc1ccc(CCN(C)CCCOc2nsc(-c3ccccc3)n2)cc1OC
inactive: activation [1] 13.4% | Potency [2] | Potency [3] | Potency [4]

O=S(=O)(Cc1ccccc1)Nc1ccc(-c2ccc3c(cnn3-c3ccc(F)cc3)c2)c(C(F)(F)F)c1
inactive: activation [1] -1.91% | Potency [2] | Potency [3] | Potency [4]
